Data from PubChem BioAssay AID651820 (National Center for Advancing Translational Sciences (NCATS), 2012).
Several values for one entry are separate records, joined by “and”; a condition that tells them apart may be missing. Identical values can stand only once. In all, about 340,000 compounds went through this assay and about 12,000 (3.5%) were called active. Another 18% or so got no clear call; they are omitted. What follows is part of a selection rich in actives, with near analogues and random picks from the rest. The source holds several records for some structures; these can differ, active in one and inactive in another. Values without a mark were called inactive. Calls follow the shape of the dose curve; as a rule, active = well fitted inhibition curve with a large enough effect; inconclusive = small, poorly fitted or top-dose-only effect, or another doubt; inactive = no such curve, though single readings can be large or run the other way.

Experiment: qHTS Assay for Inhibitors of Hepatitis C Virus (HCV)
Settings: Huh7.5.1 HCVcc-Cre infection, luciferase reporter, 44 h; series mostly up to 41.8 µM; activity change, negative = inhibition: at the top concentration
Method in brief: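 Cells seeded at 1,000/well and cultured 4 h, then compounds added followed by HCVcc-Cre virus (~0.5 moi). After 44 h further culture, luciferase substrate was added, plates held 15 min at room temperature, and luminescence read for 15 sec.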
% is scaled to controls: 0 for no effect and ±100 for the full control effect; potency is read from the fitted curve at half-maximal effect.

Row | SMILES | activity change, negative = inhibition | Potency
1 | O=C(CN1C(=O)NC2(CCCCCC2)C1=O)NCc1ccc(F)cc1 | 3.95% | 
2 | COc1ccc2c(c1)O/C(=C\c1ccccc1O)C2=O | 2.33% | 
3 | COc1cccc(NC(=O)CN(C)C(=O)CSC(=S)N2CCCC2)c1 | 7.26% [at 8.37 µM] | 
4 | CCCOc1ccc(C(=O)C(CCC(CNCC)C(=O)c2ccc(OCCC)cc2)CNCC)cc1 (stereo not drawn) |  | 5.01 µM (active)
5 | OCC1(CCc2ccccc2)CCN(Cc2ccc3nsnc3c2)CC1 | 6.6% | 
6 | COc1ccc(Cl)cc1C(=O)OCC(=O)NCc1cccs1 |  | inactive
7 | COc1cccc(CNC(=O)c2n[nH]c3ccccc23)c1 | -2.04% | 
8 | O=C(CSc1ccccn1)N1CCN(S(=O)(=O)c2ccc(Cl)cc2)CC1 | 2.37% | 
9 | CC1CCN(C(=O)COC(=O)CCC(=O)c2cccs2)CC1 | -5.03% | 
10 | CNC(=O)c1cccc2nc3ccccc3nc12 |  | 11.2 µM (active)
11 | Cc1cc(O)c(Sc2ccccc2)c(=O)o1 | 4.91% | 
12 | CC(C)(C)OC(=O)C[C@@H]1C/C=C\C[C@@H](CC(=O)N[C@@H](CO)Cc2ccccc2)C(=O)N2CCC[C@H]2COC1=O | 14% | 
13 | C=CCNc1scc(-c2ccccc2)[n+]1CC=C | 3.32% | 
14 | CCCn1c(=O)c(-c2ccccc2)c(O)c2ccccc21 | 0.771% | 
15 | CCN(CC(=O)Nc1ccccc1C(F)(F)F)C(=O)CSCc1c(C)noc1C | 1.18% | 
16 | O=C(Nc1ccccc1-c1ccccc1)c1cccs1 | -24.9% | 
17 | CCOC(=O)[C@@H]1[C@H]2COc3ccc(Br)cc3[C@H]2N2C(=O)N(c3ccc(C)cc3)C(=O)[C@@]12C | 4.27% | 
18 | NC(CSC1(c2ccccc2)c2ccccc2-c2ccccc21)C(=O)O (stereo not drawn) | 7.2% | 
19 | COc1ccc(NC(=O)CC2SC(N3CCCCC3)=NC2=O)cc1OC (stereo not drawn) | 17.1% | 
20 | CC1O[C@@H](OC2C(O)C(C)O[C@H](OC(=O)[C@]34CCC(C)(C)C[C@H]3C3=CCC5[C@@]6(C)CC(O)C(O[C@@H]7OC(CO)C(O)[C@@H](O)[C@@H]7O)[C@@](C)(C(=O)O)C6CC[C@@]5(C)[C@]3(CO)CC4)C2O[C@H]2OC(C)[C@@H](O[C@@H]3OCC(O[C@@H]4OC(CO)C(O)[C@H](O)C4O)[C@@H](O)[C@@H]3O)[C@H](O)C2O)C(O)C(O)C1O (stereo partly drawn) | 15.8% | 
21 | O=C(N/N=C/c1c[nH]c2ccccc12)c1ccccc1O | 7.77% | 
22 | O=C(N/N=C/c1cc(Br)c(O)c([N+](=O)[O-])c1)C(O)(c1ccccc1)c1ccccc1 | 1.49% | 
23 | COCCN(C(=O)C(C)N1C(=O)c2ccccc2C1=O)c1c(N)n(CC(C)C)c(=O)[nH]c1=O (stereo not drawn) | 30.2% | 
24 | O=C(NNC(=O)c1cc(-c2ccccc2Cl)nc2ccccc12)c1csc(N2CCOCC2)n1 | -18.7% | 
25 | Cc1nn(-c2ncccn2)c2c1C(=O)CC(C)(C)C2Br (stereo not drawn) | -27.1% | 

Row | SMILES | activity change, negative = inhibition | Potency
26 | CCC1(C)Cc2c(sc3nc(SC)nc(N)c23)CO1 (stereo not drawn) | -16.9% | 
27 | O=C(NN1CCOCC1)c1cccc(F)c1 | 28% | 
28 | COc1cccc(/C=N/Nc2ccc(S(=O)(=O)Nc3ccccc3C(=O)O)cc2[N+](=O)[O-])c1O | 15.6% | 
29 | Cc1cc(=O)n2nc(N3CCC(C(=O)Nc4c(F)c(F)c(F)c(F)c4F)CC3)sc2n1 | -8.41% | 
30 | COc1cc(/C=C2\CCCc3c2nc2ccccc2c3C(=O)O)cc(Cl)c1O | 8.48% | 
31 | N#CC1(NC(=O)COC(=O)Cc2n[nH]c(=O)c3ccccc23)CCCCC1 | 12.1% | 
32 | CC1CCCCC1NC(=O)/C(C#N)=C/C=C/c1ccccc1[N+](=O)[O-] (stereo not drawn) |  | 11.2 µM (active)
33 | CN(C)[C@@H]1C(=O)C(C(N)=O)=C(O)[C@@]2(O)C(=O)C3=C(O)c4c(O)ccc(Cl)c4[C@@H](O)[C@H]3C[C@@H]12 | 0.778% [at 8.37 µM] | 2.82 µM (active)
34 | O=C(Nc1cccc(NC(=O)c2cccc(F)c2)c1)c1ccccc1 | -10.3% | 
35 | CCOc1cc(-c2cc(-c3ccc(OC)cc3)nc(N)c2C#N)ccc1O | -24.5% | 
36 | Cc1ccn(-c2cccc(-n3ccc(C)n3)n2)n1 | 11.3% | 
37 | Cc1cc(Oc2ccc(Cl)cc2)nc(SCC(=O)c2ccccc2)n1 | -9.04% | 
38 | NC(=O)NC(=O)C(OC(=O)CCNS(=O)(=O)c1ccccc1)c1ccccc1 (stereo not drawn) | 22.6% | 
39 | Cc1csc(SCC(=O)Nc2sccc2C#N)n1 | -12.8% | 
40 | c1coc(CNc2ncnc3ccccc23)c1 |  | 3.55 µM (active)
41 | CCOC(=O)C1(CCOC)CCN(Cc2ccc(C(=O)OC)cc2)CC1 | 3.41% | 
42 | Cc1ccc(NC(=O)CN(C)CC(=O)Nc2cccc(F)c2)cc1[N+](=O)[O-] |  | 5.62 µM (active)
43 | Oc1c(CN2CCN(c3ccc(F)cc3)CC2)cc(Cl)c2cccnc12 |  | 3.55 µM (active)
44 | CCOC(=O)c1sc(=S)n2c1[nH]c(=O)c1ccc(C(=O)OC)cc12 | -9.87% | 
45 | Cc1cc(NC(=O)CSC2=NS(=O)(=O)c3cc(Cl)ccc3N2)no1 | 1.9% | 
46 | Cn1c2c(c(=O)n(C)c1=O)CN(Cc1ccco1)CN2 | 29.8% | 
47 | CCC(C)(C)n1nnnc1C(c1cccs1)N1CCN(Cc2ccccc2)CC1 (stereo not drawn) | -14.5% | 
48 | CCOc1cc(N2CCOCC2)c(OCC)cc1NC(=O)COC(=O)[C@H](Cc1c[nH]c2ccccc12)NC(C)=O | 18.6% | 
49 | Cc1ccc(N2CC(C(=O)Nc3ccc(S(=O)(=O)N4CCCC4)cc3)CC2=O)cc1C (stereo not drawn) | 0.4% | 
50 | COc1ccc(CNC(=O)C2CCN(S(=O)(=O)N3CCOCC3)CC2)cc1 | 14.1% | 

Row | SMILES | activity change, negative = inhibition | Potency
51 | Cc1csc(NC(=O)c2ccc(C)s2)n1 | 1.16% | 
52 | Cn1c(=O)cc(SCC(=O)N2CCCC2)c2cc(Cl)ccc21 |  | 10 µM (active)
53 | Cc1ccc(S(=O)(=O)NC2CCCCCC2)cc1 | -0.44% | 
54 | CCCOc1ccc(N/C=C/C(=O)C(C)(C)C)cc1 | 3.9% | 
55 | Cn1nnnc1SCC(=O)Nc1sccc1C(N)=O | 2.96% | 
56 | COc1cc(C(=O)CCc2ccc3c(c2)OCO3)cc(OC)c1OC |  | 14.1 µM (active)
57 | NN=C(NN=Cc1ccccc1)c1ccccc1 | 4.38% | 
58 | O=C1NC(c2ccccc2)Cc2ccncc21 (stereo not drawn) | -5.27% | 
59 | O=C(O)c1ccc(S(=O)(=O)N2CCC(Cc3ccccc3)CC2)cc1 | 17% | 
60 | CCN1CCN(CCNC(=O)c2ccc(/C=C3/Sc4ccccc4N(Cc4cccc(C)c4)C3=O)cc2)CC1 |  | 8.91 µM (active)
61 | COc1cccc(N(C(=O)C2COc3ccccc3O2)C(C(=O)NC2CCCCC2)c2ccc(O)cc2)c1 (stereo not drawn) | -7.1% | 
62 | COc1cc(Cl)c(C)cc1NC(=O)CSc1nnc(CN2CCCC2)o1 | 9.24% | 
63 | CC(OC(=O)/C=C/c1ccccc1)C(=O)Nc1ccc(C(N)=O)cc1 (stereo not drawn) | 17.8% | 
64 | Cc1cccc(N2CCN(Cc3nc(C4CC4)no3)CC2)n1 | 16.5% | 
65 | CC(C)(C)CC(C)(C)NCC(O)COCCOc1ccc(Br)cc1 (stereo not drawn) |  | 6.31 µM (active)
66 | Cc1ccc(S(=O)(=O)N2[C@@H](c3ccc(Br)cc3)C(C(=O)O)=C[C@H]2CC2CCCC2)cc1 | 4.65% | 
67 | COc1ccc(-c2nc(CS(=O)(=O)CC(=O)NCc3cccc(Br)c3)c(C)o2)cc1 | 8.12% | 
68 | Cc1ccc(CN2CC(C(=O)N3CCN(S(=O)(=O)c4ccccc4)CC3)CC2=O)cc1 (stereo not drawn) | 1.97% | 
69 | O=C(c1ccncc1)N1CCN(S(=O)(=O)c2cc(C(F)(F)F)cc(C(F)(F)F)c2)CC1 | -2.48% | 
70 | CN(CC(=O)NCc1ccc2c(c1)OCO2)CC(=O)Nc1ccc(F)c(F)c1F | 7.62% | 
71 | COc1cccc(C(=O)NNC(=O)c2cccc(F)c2)c1 | 13.8% | 
72 | CCOc1ccc(N2CC(C(=O)NCCN3C(=O)S/C(=C\c4cccnc4)C3=O)CC2=O)cc1 (stereo not drawn) | -16.4% | 
73 | O=C(OCC(=O)N1CCCCCC1)c1ccc(Cl)nc1 | 9.32% | 
74 | Oc1ccc(Br)cc1C=Nc1ccc2[nH]ncc2c1 | 12.4% | 
75 | COc1ccc(-c2nc3c(s2)CCc2onc(-c4ccc(Br)cc4)c2-3)cc1 | 6.47% | 

Row | SMILES | activity change, negative = inhibition | Potency
76 | CCC(C)(C)n1nnnc1C(c1cccs1)N1CCN(c2nc3ccccc3s2)CC1 (stereo not drawn) |  | 10 µM (active)
77 | Oc1cc2c(cc1CN1CCN(c3ccccc3)CC1)OCO2 | -1.36% | 
78 | COc1c(C)c2c(c(O)c1C/C=C(\C)CCC(=O)O)C(=O)OC2 |  | 2 µM (active)
79 | CCC(C)NC(=O)c1ccc(NC(=O)CC2SC(N3CCCCC3)=NC2=O)cc1 (stereo not drawn) | 8.14% | 
80 | CN(C(=O)c1cccc(NC(=O)Cc2ccc(NC(=O)C3CCCN(C(=O)C4CC4)C3)cc2)c1)C1CC1 (stereo not drawn) | 0.531% | 
81 | O=C(NCC1(N2CCCCC2)CCCCC1)c1ccc(NS(=O)(=O)c2ccc(F)cc2)cc1 | 0.79% | 
82 | CNCC[C@H](Oc1ccc(C(F)(F)F)cc1)c1ccccc1 |  | 3.98 µM (active)
83 | CCS(=O)(=O)c1cc([N+](=O)[O-])c(Sc2ccccc2N)s1 |  | 7.08 µM (active)
84 | COc1ccccc1N1CCN(C(=O)c2ccc(Cl)c(S(=O)(=O)N3CCCC3)c2)CC1 |  | 11.2 µM (active)
85 | O=C(COC(=O)c1c2c(nc3ccccc13)/C(=C\c1cccs1)CCC2)Nc1ccccc1Cl |  | 4.47 µM (active) and 2.51 µM (active)
86 | Cc1cccc(C(=O)OCC(=O)NC(C)C2CC3CCC2C3)c1O (stereo not drawn) | -4.42% | 
87 | Cc1cccc(C(=O)OCC(=O)Nc2sc3c(c2C#N)CCC3)c1 | 8.66% | 
88 | O=C(NC1CCCCCC1)C1CCN(C(=O)c2ccc(Cl)cc2)CC1 | 6.16% | 
89 | Cn1cccc1C(=O)OCC(=O)c1ccc(Br)s1 | 11% | 
90 | COc1ccc(CCC(=O)Nc2ccc(Cl)c(S(=O)(=O)N3CCOCC3)c2)cc1OC |  | 11.2 µM (active)
91 | CC(OC(=O)CNC(=O)c1ccc(Cl)c([N+](=O)[O-])c1)C(=O)NCc1ccco1 (stereo not drawn) | -1.08% [at 8.37 µM] | 
92 | COc1ccc(CC(=O)Nc2ccc3c(c2)CCC3)cc1S(=O)(=O)N1CCOCC1 | -3.24% | 
93 | Cc1cc(C(=O)COc2ccccc2Cl)c(C)n1C1CC1 | -11.2% | 
94 | O=C(CCl)Nc1ccc(Sc2ccc(NC(=O)CCl)cc2)cc1 |  | 3.98 µM (active)
95 | Cc1cc(C)c(C=NNc2nc3c([nH]2)c(=O)n(C)c(=O)n3C)c(C)c1 | -8.43% | 
96 | Cc1nnc(NC(=O)C(c2ccccc2)c2ccccc2)s1 | -1.93% | 
97 | Cc1ccc(S(=O)(=O)N2CCOCC2)cc1NC(=O)COC(=O)c1cnccn1 | 0.865% | 
